# Source: PubChem BioAssay (NCATS)
# Unmarked numbers belong to inactive results. Active and inactive are the calls of the source. No rule for the calls is given here.
# Assay: qHTS assay for small molecule activators of the human pregnane X receptor (PXR) signaling pathway (AID 720659); also: 0% is about no effect
# Conditions: DPX-2 HepG2 CYP3A4-luciferase, 24 h; series mostly up to 92.3 µM; activation: at the top concentration
Compound,activation [%],outcome
CC1(C)NC(=O)N(c2ccc([N+](=O)[O-])c(C(F)(F)F)c2)C1=O,16.9,–
CN(C)c1ccc2nc3ccc(=[N+](C)C)cc-3sc2c1,-8.9,–
Nc1ccc(S(N)(=O)=O)cc1,-0.431,–
CNC[C@H](O)c1ccc(O)c(O)c1,2.37,–
CCCc1cc(=O)[nH]c(=S)[nH]1,–,inactive
CC(=O)N1CCN(c2ccc(OC[C@H]3CO[C@](Cn4ccnc4)(c4ccc(Cl)cc4Cl)O3)cc2)CC1,-6.4,–
NS(=O)(=O)c1cc(C(=O)O)c(NCc2ccco2)cc1Cl,–,inactive
CC(=O)Nc1ccc(O)cc1,–,inactive
